Measurements published in PubChem BioAssay AID651820 (National Center for Advancing Translational Sciences (NCATS), 2012).
Hit rate of the full screen: of about 340,000 compounds, about 12,000 (3.5%) were called active. About 18% were inconclusive and are not listed. The entries come from a sample that favours actives as a whole. A number with no mark means an inactive call. Calls come from the whole dose curve; as a rule, active = well fitted inhibition curve with a large enough effect; inconclusive = small, poorly fitted or top-dose-only effect, or another doubt; inactive = no such curve, though single readings can be large or run the other way.

Experiment: qHTS Assay for Inhibitors of Hepatitis C Virus (HCV)
Settings: Huh7.5.1 HCVcc-Cre infection, luciferase reporter, 44 h; series mostly up to 41.8 µM; activity change, negative = inhibition: at the top concentration
How it was run: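 A cell-based infection assay in which seeded cells (1,000 per well) receive test compound after 4 h, are inoculated with HCVcc-Cre at approximately 0.5 moi, and are incubated 44 h before luminescence detection.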
% is set by controls: 0 for no effect and ±100 for the full control effect; potency is the fitted concentration of half-maximal effect.

Structure (SMILES)	activity change, negative = inhibition	Potency
CC(C)c1ccc(C=NNc2ccc([N+](=O)[O-])cn2)cc1	-13.8%	–
Cc1nc(N)sc1-c1ccccc1	-10.6%	–
CS(=O)(=O)c1sc2nc(-c3ccccc3)cc(-c3ccccc3)c2c1N	-20.9%	–
CCCCCCOC(=O)NCC(O)c1ccccc1 (configuration not stated)	6.95%	–
COc1ccc(C)cc1NC(=O)c1cc(-c2ccccc2)nc2c1cnn2C(C)C	-27.2%	–
CCN1CCN(CCNC(=O)c2ccc3c(c2)NC(=O)/C(=C\c2ccc(OC)c(OC)c2)S3)CC1	–	31.6 µM (active)
CN(CC(=O)Nc1cccc(F)c1)C(=O)CC1CCCC1	-6.09%	–
Cc1nc(Nc2ccccc2F)c2nnn(Cc3ccccc3Cl)c2n1	6.92%	–
Cn1cccc1C(=O)OCC(=O)c1ccc(Br)s1	11%	–
CSc1ccccc1NC(=O)c1cnc2sc(C)cn2c1=O	-27.8%	–
CN1CCOC1c1ccc(C2OCCN2C)cc1 (configuration not stated)	17.6%	–
O=C(COc1ccc([N+](=O)[O-])cc1)Nc1ccc(N2CCCC2)cc1	2.94%	–
CNCC[C@H](Oc1ccc(C(F)(F)F)cc1)c1ccccc1	–	3.98 µM (active)
Cc1ccc(C(=O)Nc2nnc(-c3cccs3)s2)cc1C	9.59%	–
CCCSc1nc(NCc2ccco2)c2c3c(sc2n1)COC(C)(CC)C3 (configuration not stated)	-20.9%	–
O=C(CN1C(=O)NC2(CCOc3ccccc32)C1=O)Nc1cccc([N+](=O)[O-])c1 (configuration not stated)	-16.3%	–
CCC(=O)N1CCc2cc(Br)c(S(=O)(=O)NCCN3CCCCC3CC)cc21 (configuration not stated)	0.826%	–
CCOc1cc(/C=N/O)cc(Br)c1OC	–	8.91 µM (active)
O=C(NCC1CCCO1)c1ccc2ccccc2n1 (configuration not stated)	-11.2%	–
COc1cccc(CNS(=O)(=O)c2ccc3c(c2)CC(C)N3C(C)=O)c1 (configuration not stated)	-7.76%	–
CN(C(=O)CSc1nnc(-c2ccc(C(C)(C)C)cc2)n1C)C1CCS(=O)(=O)C1 (configuration not stated)	6.07%	–
O=C(NCCN1CCOCC1)c1cc(-c2cccs2)nc2ccccc12	12.8%	–
COC(C/C=C/C(=O)[C@@H](C)OCc1ccccc1)OC	-1.38%	–

Structure (SMILES)	activity change, negative = inhibition	Potency
O=C(COC(=O)c1cnccn1)Nc1ccc(Cl)cc1C(F)(F)F	4.23%	–
CCCCn1c(N)c(N(CCOC)C(=O)c2cccc(S(=O)(=O)N3CCCCC3)c2)c(=O)[nH]c1=O	9.94%	–
Cc1nc(Nc2ccccc2C)c2cnn(C)c2n1	8.38%	–
O=[N+]([O-])c1ccc(COc2ccccc2CN2CCOCC2)cc1	-17.2% [at 8.37 µM]	–
COc1cccc(N(CC(=O)Nc2cccc(N(C)S(C)(=O)=O)c2)S(C)(=O)=O)c1	-10.5%	–
Cc1nc(Nc2ccc3c(c2)OCCO3)c2nnn(Cc3ccccc3Cl)c2n1	–	10 µM (active)
Cc1ccc(S(=O)(=O)N(C)c2ccc(OCC(=O)OCc3ccc(C#N)cc3)cc2)cc1	25.2%	–
Cc1ccc(NC(=O)C2CCCN(S(=O)(=O)c3c(C)noc3C)C2)c(C)c1 (configuration not stated)	-11.6%	–
CC1CN(Cc2ccco2)C(=S)N(c2ccccc2)C1=O (configuration not stated)	27.2%	–
Cc1c(NS(=O)(=O)c2cc(C(=O)NCCc3ccc(F)cc3)cc(Cl)c2Cl)c(=O)n(-c2ccccc2)n1C	14.6%	–
CCOC(=O)[C@H]1[C@H]2COc3ccc(OC)cc3[C@@H]2N2C(=O)c3ccc(F)cc3NC(=O)[C@@]12C	-4.19%	–
CCN(C(=O)CSc1nnc(-c2ccc(OC(F)F)cc2)n1N)C1CCS(=O)(=O)C1 (configuration not stated)	24.5%	–
Oc1ccc(/C=N/Nc2nc(-c3ccccc3F)nc3ccccc23)c(O)c1	–	11.2 µM (active)
CC(=O)c1cc(CN2CCC(n3nccc3NC(=O)c3ccccc3Cl)CC2)cs1	2.88%	–
Cc1noc(C)c1S(=O)(=O)N1CCCC(C(=O)Nc2nccs2)C1 (configuration not stated)	0.314%	–
CCCn1nnc2sc3c(c2c1=O)CCC(C)C3 (configuration not stated)	0.285%	–
O=C(COc1cccnc1[N+](=O)[O-])Nc1ccc(Cl)cc1F	2.37%	–
COc1ccc(-n2c(C)nc3c(cnn3-c3ccccc3)c2=O)cc1	–	11.2 µM (active)
CCCN(CC(=O)Nc1ccccc1C)C(=O)c1ccc2[nH]c3c(c2c1)CC(C)CC3 (configuration not stated)	-29.8%	–
Cn1cccc1C(=O)Nc1nccs1	-12.1%	–
CC[C@@]1(C(=O)OC)N[C@H](CN(C)C(C)=O)[C@@H]2C(=O)N(C)C(=O)[C@@H]21	18.4%	–
CC(C)(C)NCCCOc1ccc(Cl)cc1C(C)(C)C	–	5.01 µM (active)
CN(c1ccccc1)S(=O)(=O)c1cc(C(=O)N2CCN(c3ncccn3)CC2)ccc1Cl	-24.9%	–

Structure (SMILES)	activity change, negative = inhibition	Potency
COc1ccc(N2CCN(S(=O)(=O)c3ccc4c(c3)NC(=O)C(C)C(=O)N4)CC2)cc1 (configuration not stated)	0.721%	–
CCNC(=O)c1c(O)c2cccc3c2n(c1=O)CC3	11.3%	–
CCOc1cc(N2CCOCC2)c(OCC)cc1NC(=O)c1cc(C)nc2ccccc12	1.73%	–
CC(C)(C)C(=O)COC(=O)c1cc(S(=O)(=O)N2CCCCC2)ccc1N1CCOCC1	-3.73%	–
COc1ccccc1OCc1nc2ccccc2s1	13.9%	–
COc1ccc(CCNc2ncnc3nc[nH]c23)cc1OC	–	11.2 µM (active)
CCCCNC(=O)CSc1nccn1Cc1ccccc1	12.3%	–
COc1ccccc1CNC(=O)CCCN1C(=O)NC2(CCCC2)C1=O	3.98%	–
CCCC(=O)N1CCN(c2nnc(-c3ccc(C)cc3)c3ccccc23)CC1	–	12.6 µM (active)
CN(c1ccc(C(=O)N2CCc3ccccc3C2)cc1)S(C)(=O)=O	-3.55%	–
c1ccc2c(c1)CSc1sccc1C2=C1CCNCC1	–	15.8 µM (active)
COc1ccc(/C=C/C(=O)OCC(=O)N2CCN(S(=O)(=O)c3ccc(C)cc3C)CC2)cc1OC	0.143%	–
O=C(NCC1CCCCC1)c1cc(S(=O)(=O)N2CCCCC2)ccc1N1CCOCC1	6.19%	–
N=c1c2c(-c3ccccc3)c(-c3ccccc3)oc2ncn1Cc1ccco1	–	6.31 µM (active)
O=C(NNS(=O)(=O)c1c(F)cc(F)c(Cl)c1F)C12CC3CC(CC(C3)C1)C2	6.17%	–
Cc1ccc(F)cc1NC(=O)CSCc1c(C)noc1C	7.86%	–
O=C(COc1ccc(Cl)cc1)N1CCN(S(=O)(=O)c2ccc(Cl)cc2)CC1	7.75%	–
COc1ccccc1CNS(=O)(=O)c1cc(C(=O)NCc2ccccn2)c(Cl)cc1Cl	-7.19%	–
Cc1ccc(Cn2c(NC(=O)c3ccco3)nc3ccccc32)cc1	-3.39%	–
O=[N+]([O-])c1cccc(C=NN=Cc2ccccc2O)c1	-9.27%	–
Cc1cnc(NC(=O)c2ccccn2)s1	–	10 µM (active)
